From the supplement of paper PMC11219838

Tested on: Caenorhabditis elegans L1 (N2)
Test: survival and reproduction score of C. elegans L1 (0: 0-10 living worms, 1: 11-20, 2: 21-50, 3: >50, 4: overgrown) (score 0-4); higher = more worms, less nematicidal, active = 1 or less; extreme values may be limits of the assay
Conditions: 60 µM; 6 days; temperature: 20 °C
Outline: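 Compound was pinned to a final 60 µM (0.6% v/v DMSO) into 96-well wells, each holding about 20 synchronized C. elegans N2 L1s and E. coli HB101 in liquid NGM. After 6 days of shaking at 200 rpm and 20 °C in sealed plates, the worms in each well were examined. The ordinal readout of survival and reproduction, based on living worms per well, was assessed under a dissection microscope. On this scale 0 meant 0–10 worms and 4 meant overgrown, starved wells, and two biological replicates were averaged.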

SMILES	survival and reproduction score
CC(C)C(=O)Nc1ccccc1-c1nc(-c2ccncc2)no1	4 (inactive)
Cc1ccc(-c2nc(-c3ccc(C(F)(F)F)cc3)no2)cc1	0 (active)
COc1cccc(-c2nc(-c3ccc(F)cc3)no2)c1	4 (inactive)
N#Cc1cccc(CSc2nnc(-c3ccncc3)o2)c1	4 (inactive)
COc1ccccc1-c1nc(-c2ccc(C)cc2)no1	4 (inactive)
COc1ccc(NC(=O)c2ccccc2-c2nc(-c3ccccc3C)no2)cc1	4 (inactive)
Cc1ccc(-c2noc(COc3ccc(C)cc3C)n2)cc1	4 (inactive)
CC(C)C(=O)Nc1ccccc1-c1nc(-c2ccccn2)no1	4 (inactive)
COc1ccc(OC(C)c2nc(-c3ccccn3)no2)cc1 (stereo not drawn)	4 (inactive)
O=C(c1ccccc1-c1nc(-c2ccc(F)cc2)no1)N1CCCC1	4 (inactive)
COc1cccc(-c2noc(-c3ccc(C)cc3Cl)n2)c1	4 (inactive)
Brc1ccc(-c2noc(CSc3ccccc3)n2)cc1	0 (active)
CCc1cccc(CC)c1NC(=O)CSc1nnc(-c2ccccc2OC)o1	4 (inactive)
Clc1ccc(OCc2nc(-c3cccs3)no2)cc1	2.5 (inactive)
Brc1ccc(-c2nc(-c3ccncc3)no2)cc1	0 (active)
COc1ccccc1-c1nnc(SCC(=O)Nc2ccc(F)cc2)o1	4 (inactive)
O=C(Nc1ccccc1-c1nc(-c2ccncc2)no1)c1cccc(Cl)c1	4 (inactive)
CCOc1ccccc1-c1nc(-c2ccc(F)cc2)no1	4 (inactive)
CCOc1ccccc1-c1nnc(SCC(=O)Nc2nc(C)cs2)o1	4 (inactive)

SMILES	survival and reproduction score
Brc1ccc(-c2nnc(-c3cccs3)o2)o1	0 (active)
COc1ccc(Cl)cc1-c1noc(-c2cccc(C)c2)n1	4 (inactive)
CC(=O)c1c(C)cc(C)c(CSc2nnc(-c3ccco3)o2)c1C	4 (inactive)
O=C(CSc1nnc(-c2cccc(Cl)c2)o1)NC1CCCCC1	4 (inactive)
COc1ccccc1NC(=O)CSc1nnc(-c2ccccc2)o1	3.5 (inactive)
N#Cc1ccc(CSc2nnc(-c3ccncc3)o2)cc1	4 (inactive)
O=C(Nc1ccccc1-c1nc(-c2cccnc2)no1)c1ccccc1Cl	4 (inactive)
COc1ccc(-c2nnc(SCC(=O)Nc3cccc(Cl)c3Cl)o2)cc1	4 (inactive)
CCOc1ccccc1-c1nc(-c2cccc(C)c2)no1	4 (inactive)
COc1nc(-c2ccc(C)cc2)ccc1-c1noc(-c2cccc(C)c2)n1	4 (inactive)
O=C(NCc1cccnc1)c1ccccc1-c1nc(-c2ccccc2Cl)no1	4 (inactive)
Cc1cccc(-c2noc(COc3ccc(Br)cc3)n2)c1	4 (inactive)
CCN(CC)C(=O)CSc1nnc(-c2cccc(Cl)c2)o1	4 (inactive)
O=C(CSc1nnc(-c2cccc3ccccc23)o1)c1ccc(F)cc1	4 (inactive)
COc1ccccc1-c1noc(-c2ccccc2C)n1	4 (inactive)
Fc1ccc(CSc2nnc(-c3ccccn3)o2)cc1	4 (inactive)
COc1nc(C)ccc1-c1noc(-c2ccc(F)cc2)n1	4 (inactive)
Cc1ccccc1-c1nnc(SCC(=O)Nc2cc(C(F)(F)F)ccc2N2CCOCC2)o1	4 (inactive)
CCOC(=O)c1c(NC(=O)CSc2nnc(-c3ccccc3OCC)o2)sc(C(C)=O)c1C	4 (inactive)
